# According to the supplement of paper PMC8728848:
# About 410 targets per protein were measured; listed, in parts, are those with the strongest signals and a random draw of the rest.
# Columns and labels:
# Assay in all cases: glycan array binding signal (z-score within array); higher = stronger binding
# Conditions in all cases: glycan notation: IUPAC condensed, linker removed
# [1] = molecular target: Fuc(a1-2)Gal
# Summary of the method: (§1)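 Glycan array data were curated from 3228 arrays in the Consortium for Functional Glycomics database and kept only where the protein sequence was available. Glycan names were converted to IUPAC-condensed notation, and columns mapping to the same glycan were averaged. The binding signal is a within-array Z-score, averaged across arrays of the same protein sequence at different concentrations or buffers and across linkers. Negative Z-scores can be read as non-binding.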
# [2] = molecular target: Fuc(a1-2)Gal(b1-3)GalNAc(a1-3)[Fuc(a1-2)]Gal(b1-4)Glc
# Summary of the method: as §1
# [3] = molecular target: Fuc(a1-2)Gal(b1-3)GalNAc(b1-3)Gal(a1-4)Gal(b1-4)Glc
# Summary of the method: as §1
# [4] = molecular target: Fuc(a1-2)Gal(b1-3)GlcNAc6S
# Summary of the method: as §1
# [5] = molecular target: Fuc(a1-2)Gal(b1-3)[Fuc(a1-4)]GlcNAc(b1-2)Man(a1-3)[Fuc(a1-2)Gal(b1-3)[Fuc(a1-4)]GlcNAc(b1-2)Man(a1-6)]Man(b1-4)GlcNAc(b1-4)[Fuc(a1-6)]GlcNAc(b1-4)[Fuc(a1-6)]GlcNAc
# Summary of the method: as §1
# [6] = molecular target: Fuc(a1-2)Gal(b1-4)GlcNAc(b1-3)Gal(b1-4)GlcNAc
# Summary of the method: as §1
# [7] = molecular target: Fuc(a1-2)Gal(b1-4)GlcNAc(b1-6)GalNAc
# Summary of the method: as §1
# [8] = molecular target: Fuc(a1-2)Gal(b1-4)[Fuc(a1-3)]GlcNAc(b1-3)[Neu5Ac(a2-6)Gal(b1-4)GlcNAc(b1-6)]Gal(b1-4)Glc
# Summary of the method: as §1
# [9] = molecular target: Fuc(a1-2)Gal6S(b1-4)Glc
# Summary of the method: as §1
# [10] = molecular target: Fuc(a1-2)Gal6S(b1-4)Glc6S
# Summary of the method: as §1
# [11] = molecular target: Fuc(a1-2)[Gal(a1-3)]Gal
# Summary of the method: as §1
# [12] = molecular target: Fuc(a1-2)[Gal(a1-3)]Gal(b1-3)GlcNAc(b1-2)Man(a1-3)[Fuc(a1-2)[Gal(a1-3)]Gal(b1-3)GlcNAc(b1-2)Man(a1-6)]Man(b1-4)GlcNAc(b1-4)GlcNAc
# Summary of the method: as §1
# [13] = molecular target: Fuc(a1-2)[Gal(a1-3)]Gal(b1-4)Glc
# Summary of the method: as §1
# [14] = molecular target: Fuc(a1-2)[GalNAc(a1-3)]Gal(b1-3)GlcNAc(b1-6)GalNAc
# Summary of the method: as §1
# [15] = molecular target: Fuc(a1-2)[GalNAc(a1-3)]Gal(b1-4)GlcNAc(b1-6)GalNAc
# Summary of the method: as §1
# [16] = molecular target: Fuc(a1-2)[GalNAc(a1-4)]Gal(b1-4)GlcNAc
# Summary of the method: as §1
# [17] = molecular target: Fuc(a1-2)[GalNAc(b1-3)]Gal
# Summary of the method: as §1
# [18] = molecular target: Fuc(a1-3)[Gal(b1-4)]GlcNAc(b1-6)[Gal(b1-3)GlcNAc(b1-3)]Gal(b1-4)Glc
# Summary of the method: as §1
# [19] = molecular target: Gal(a1-2)Gal
# Summary of the method: as §1
# [20] = molecular target: Gal(a1-3)Gal(b1-4)GlcNAc(b1-2)Man
# Summary of the method: as §1
# [21] = molecular target: Gal(a1-3)Gal(b1-4)GlcNAc(b1-6)GalNAc
# Summary of the method: as §1
# [22] = molecular target: Gal(a1-4)Gal(b1-4)GlcNAc
# Summary of the method: as §1
# [23] = molecular target: Gal(b1-3)Gal(b1-4)GlcNAc
# Summary of the method: as §1
# [24] = molecular target: Gal(b1-3)GalNAc
# Summary of the method: as §1
# [25] = molecular target: Gal(b1-3)GlcNAc(a1-3)Gal(b1-4)GlcNAc
# Summary of the method: as §1
# [26] = molecular target: Gal(b1-3)GlcNAc(b1-3)Gal(b1-4)GlcNAc(b1-2)[Gal(b1-3)GlcNAc(b1-3)Gal(b1-4)GlcNAc(b1-6)]Man(a1-6)[Gal(b1-3)GlcNAc(b1-3)Gal(b1-4)GlcNAc(b1-2)Man(a1-3)]Man(b1-4)GlcNAc(b1-4)[Fuc(a1-6)]GlcNAc
# Summary of the method: as §1
# [27] = molecular target: Gal(b1-3)GlcNAc(b1-6)GalNAc
# Summary of the method: as §1
# [28] = molecular target: Gal(b1-3)GlcNAc6S
# Summary of the method: as §1
# [29] = molecular target: Gal(b1-4)GlcNAc
# Summary of the method: as §1
# [30] = molecular target: Gal(b1-4)GlcNAc(b1-3)Gal(b1-3)GalNAc
# Summary of the method: as §1
binder,measurement,setting,value
"MGL (Homo sapiens), Q8IUN9 (protein) MTRTYENFQYLENKVKVQGFKNGPLPLQSLLQRLCSGPCHLLLSLGLGLLLLVIICVVGFQNSKFQRDLVTLRTDFSNFTSNTVAEIQALTSQGSSLEETIASLKAEVEGFKQERQAGVSELQEHTTQKAHLGHCPHCPSVCVPVHSEMLLRVQQLVQDLKKLTCQVATLNNNASTEGTCCPVNWVEHQDSCYWFSHSGMSWAEAEKYCQLKNAHLVVINSREEQNFVQKYLGSAYTWMGLSDPEGAWKWVDGTDYATGFQNWKPGQPDDWQGHGLGGGEDCAHFHPDGRWNDDVCQRPYHWVCEAGLGQTSQESH",glycan array binding signal (z-score),[1],-0.232
same,glycan array binding signal (z-score),[2],-0.246
same,glycan array binding signal (z-score),[3],-0.242
same,glycan array binding signal (z-score),[4],-0.178
same,glycan array binding signal (z-score),[5],-0.238
same,glycan array binding signal (z-score),[6],-0.247
same,glycan array binding signal (z-score),[7],3.85
same,glycan array binding signal (z-score),[8],-0.247
same,glycan array binding signal (z-score),[9],-0.242
same,glycan array binding signal (z-score),[10],-0.254
same,glycan array binding signal (z-score),[11],-0.241
same,glycan array binding signal (z-score),[12],-0.249
same,glycan array binding signal (z-score),[13],-0.237
same,glycan array binding signal (z-score),[14],3.6
same,glycan array binding signal (z-score),[15],4.98
same,glycan array binding signal (z-score),[16],3.39
same,glycan array binding signal (z-score),[17],4.3
same,glycan array binding signal (z-score),[18],-0.251
same,glycan array binding signal (z-score),[19],-0.25
same,glycan array binding signal (z-score),[20],-0.252
same,glycan array binding signal (z-score),[21],3.79
same,glycan array binding signal (z-score),[22],-0.232
same,glycan array binding signal (z-score),[23],-0.245
same,glycan array binding signal (z-score),[24],-0.242
same,glycan array binding signal (z-score),[25],-0.245
same,glycan array binding signal (z-score),[26],-0.049
same,glycan array binding signal (z-score),[27],3.24
same,glycan array binding signal (z-score),[28],-0.249
same,glycan array binding signal (z-score),[29],-0.243
same,glycan array binding signal (z-score),[30],-0.27
